# Screening data deposited in PubChem by several laboratories.
# Only some compounds are listed: those with a hit (about 1.2% of all), similar ones and a draw of the others.
# LYP inh 2 = inhibitors of human LYP (PTPN22) phosphatase; Q9Y2R2; recombinant LYP catalytic domain, DiFMUP fluorescence; inhibition, % at 2 µM; 96,000 compounds, 0.21% hits;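 active = inhibition at 2 µM at or above a set limit, the screen mean plus 3 SD, cut at about 24% in these data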;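 note: 0% = DMSO with enzyme and 100% = enzyme fully blocked by orthovanadate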
# EphB4 antag = antagonists of human EphB4-ephrin-B2 interaction; P54760; EphB4 LBD / TNYL-RAW-Alexa532 peptide, fluorescence polarization; inhibition, % at 7 µM; 97,000 compounds, 0.15% hits;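 active = inhibition above the screen-wide mean inhibition plus 3 SD, cut at about 15% in these data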;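 note: 0% = DMSO wells and 100% = excess unlabeled TNYL-RAW peptide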
# PTPN22 act = LYP (human) phosphatase activation | Q9Y2R2 | recombinant LYP, DiFMUP fluorescence; 0 = plate median, 100 = signal doubled | activation, % at 2 µM | 96,000 compounds, 0.11% hits | AID 697;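 active = activation at 2 µM above a set limit, the mean plus 5 SD, cut at about 37% in these data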
# PLK1 inh = PLK1 (human) kinase inhibition | recombinant PLK1 kinase, TR-FRET peptide phosphorylation | P53350 | inhibition, % at 10 µM | 97,000 compounds, 0.53% hits | AID 619;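 active = inhibition of 50% or more in the single-concentration screen; inactive = inhibition below 50%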;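 note: 0% = DMSO max control and 100% = H-89 dihydrochloride min control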
# PLK1 PBD inh = Plk1 (human) PBD binding inhibition; P53350; Plk1 PBD phosphopeptide binding, fluorescence polarization; inhibition, %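 (tested at about 20 µM)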; 97,000 compounds, 0.13% hits; in the data active = inhibition above about 34%, passing the limit was not always enough
# PLK1 confirm = confirmation of human PLK1 kinase inhibitors | shares compounds with PLK1 inh | recombinant PLK1 kinase, TR-FRET peptide phosphorylation | inhibition, % at 10 µM | 210 compounds, 20% hits | AID 744;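 active = inhibition at or above 50% in each of two repeat confirmation tests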;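 note: 0% = DMSO max control and 100% = H-89 kinase-blocked min control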
# Plk1 interf = Plk1 assay compound interference counter-screen hit; shares compounds with PLK1 inh; Plk1 TR-FRET assay interference, compound added post-reaction; inhibition (interference), % at 10 µM; 210 tested, under 10 active;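 active = both duplicate runs show 50% or greater inhibition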;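 note: 0% = DMSO max control and 100% = H-89 min control inhibited reaction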
# Active calls of the source: *; nt = no result shown.
SMILES,LYP inh 2,EphB4 antag,PTPN22 act,PLK1 inh,PLK1 PBD inh,PLK1 confirm,Plk1 interf
Cc1ccc(C(=O)O)cc1S(=O)(=O)N1CCSCC1,5.9,4.0,-6.8,82.1*,-1.1,-6.9,-57.2
O=C(NCc1cccnc1)c1ccccc1Br,2.1,-9.0,-0.2,-8.8,-1.2,nt,nt
C=CCSc1nnc(-c2cc(Br)ccc2N)c(=O)[nH]1,nt,0.4,nt,71.0*,-23.9,-11.1,-61.0
CC(=O)c1ccc(NC(=O)c2cnn3ccccc23)cc1,8.3,-0.1,-9.1,-11.8,14.2,nt,nt
C=CCn1c(SCC(=O)Nc2ncc(Cc3ccc(Br)cc3)s2)nnc1-c1ccncc1,5.8,-2.8,-2.4,-6.4,-27.3,nt,nt
CC(=O)c1cccc(NC(=O)c2cnn3ccccc23)c1,nt,-7.6,nt,79.6*,-17.9,-1.9,-58.3
COC(=O)c1c(-c2ccc(Br)cc2)noc1N,-6.3,-6.0,5.8,77.4*,5.6,62.7*,-50.6
COc1ccc(N2Nc3n[nH]c(N)c3N2)cc1,6.3,1.2,-5.9,79.5*,12.5,73.7*,-51.3
Cc1ccnc(SCCn2c(N3CCOCC3)nc3c2c(=O)n(C)c(=O)n3C)n1,12.0,1.3,-11.2,-9.8,-7.4,nt,nt
CSc1ccccc1NS(=O)(=O)c1ccccc1,-7.5,-0.2,4.2,-9.0,-3.5,nt,nt
Cc1ccc(S(=O)(=O)/N=C2/NC(=O)/C(=C/c3cccnc3)S2)cc1,1.7,8.8,1.8,19.5,7.1,nt,nt
Cc1ccc(NC(=O)CSc2nc3nc(C)cc(C)c3c(=O)[nH]2)cc1,-7.8,2.1,7.1,73.0*,-24.3,6.9,-53.6
N#CCSc1nnc(COc2cccc3ccccc23)n1-c1ccccc1,5.4,0.8,-5.7,-7.0,-5.6,nt,nt
CCOC(=O)N1CCN(c2nc(C)c3c(n2)CC(C)CC3=O)CC1 (stereo unspecified),4.3,7.0,-5.8,-15.3,11.6,nt,nt
Nc1[nH]ncc1N=Nc1ccc(Cl)cc1,-2.9,-2.2,1.5,83.1*,-5.8,74.6*,-59.2
Cc1cccc(-c2nc(CS(=O)CC(=O)NCc3cccs3)c(C)o2)c1 (stereo unspecified),11.1,1.5,-11.6,-11.1,9.3,nt,nt
CC(CNCc1ccc2c(c1)OCO2)NCc1ccc2c(c1)OCO2 (stereo unspecified),nt,-5.4,nt,73.9*,-2.3,-13.0,-50.1
O=C(Nc1ccccc1)Nc1nccs1,6.2,3.5,-3.4,93.0*,0.1,5.8,-52.9
CCOC(=O)c1ccc(NC(=O)NC2CC3CCC(C2)N3Cc2nnnn2C(C)(C)C)cc1 (stereo unspecified),-0.4,1.3,-0.2,-0.4,-4.4,nt,nt
Cc1ccccc1-n1c(SCC(=O)c2cc(C)n(C)c2C)nnc1-c1cccnc1,1.3,-2.6,0.8,-14.3,20.0,nt,nt
COc1ccc(C(=O)N2CCOCC2)cc1Br,-1.2,-1.9,-3.1,129.5*,-27.8,-12.0,-49.2
CCOc1ccc(N2Nc3n[nH]c(N)c3N2)cc1,1.3,4.1,-0.4,78.4*,-2.9,68.2*,-51.5
CC(C(=O)N1CCc2ccccc21)n1cccc1 (stereo unspecified),2.7,2.2,-3.1,1.9,2.6,nt,nt
C=C(C)c1cccc(C(C)(C)NC(=O)N2CCN(c3ccccn3)CC2)c1,nt,3.1,nt,74.3*,7.5,-8.7,-58.1
O=C(Nc1ccc2nc(-c3ccco3)c(-c3ccco3)nc2c1)NC1CC1,7.9,-3.9,-7.1,37.8,-5.9,nt,nt
SMILES,LYP inh 2,EphB4 antag,PTPN22 act,PLK1 inh,PLK1 PBD inh,PLK1 confirm,Plk1 interf
NC(=O)C1CCN(C(=O)CSc2nc3c(c(-c4ccccc4)n2)CCCC3)CC1,-5.1,5.5,4.1,-9.3,0.9,nt,nt
COc1ccc(N2CC(C(=O)NC3CC(C)(C)NC(C)(C)C3)CC2=O)cc1 (stereo unspecified),nt,-2.4,nt,70.1*,10.5,-8.1,-50.3
COc1ccc(C2N(S(=O)(=O)c3ccc(C)cc3)CCN2S(=O)(=O)c2ccc(C)cc2)cc1,1.4,9.0,1.3,-12.0,-2.7,nt,nt
O=C(NCC1CCCO1)c1ccc(CS(=O)(=O)c2ccc(Cl)cc2)o1 (stereo unspecified),-5.2,3.4,7.7,-7.3,0.2,nt,nt
Cc1[nH]n(-c2ccccc2)c(=O)c1C(C[N+](=O)[O-])c1ccc(Br)cc1 (stereo unspecified),16.7,1.2,-18.1,100.8*,1.7,-6.2,-49.1
CC1CCN(CC(C)OC(=O)c2ccc3c(c2)OCCO3)CC1 (stereo unspecified),nt,-2.6,nt,70.4*,-7.2,-5.5,-51.6
CCN(CC)S(=O)(=O)c1ccc(F)c(C(=O)NCCC(C)C)c1,-4.8,1.7,1.7,11.0,-7.3,nt,nt
COc1ccc(NC(=O)Nc2nccs2)cc1,6.5,-5.7,-4.9,3.8,5.2,nt,nt
CCCCNCc1cc(Br)c(OCC(=O)N2CCOCC2)c(OC)c1,5.0,4.2,-0.4,125.5*,18.6,-6.4,-49.3
COC(=O)c1ccc(COc2ccccc2/C=N/NS(=O)(=O)c2ccc(C)cc2)cc1,-5.8,0.1,9.4,-6.2,22.6,nt,nt
O=C(CSc1nc2ncc(Br)cc2[nH]1)Nc1ccc2c(c1)OCO2,1.2,1.0,-3.0,70.3*,12.0,23.1,-49.2
O=C(NNC(=O)c1cc(O)c(O)c(O)c1)NC1CCCCC1,2.8,-4.0,-0.2,-3.5,21.8,nt,nt
COC(=O)c1sc2nc(CSc3nc4ccc(C)cc4[nH]3)[nH]c(=O)c2c1C,-7.5,0.6,9.8,71.4*,-9.0,42.5,-42.6
Clc1ccc2c(c1)C(c1cccs1)=NNC(c1cccnc1)=N2,-8.0,-11.8,10.7,-7.3,-0.8,nt,nt
O=C(c1ccc(S(=O)(=O)Nc2ccc(F)cc2)cc1)N1CCN(C(=O)c2ccco2)CC1,-1.5,-5.2,3.2,-23.8,-26.6,nt,nt
C/C(O)=C\c1nc2ccccc2oc1=O,-9.4,-7.4,12.4,124.3*,8.6,-6.1,-52.2
COc1cccc(C2CC(c3ccc(Cl)cc3Cl)n3nc(N)nc3N2)c1 (stereo unspecified),nt,-0.3,nt,75.5*,-28.2,-5.6,-51.5
O=C(NCc1ccc2c(c1)OCO2)c1ccc(CS(=O)(=O)c2ccc(Br)cc2)o1,nt,5.1,nt,76.2*,16.8,-6.2,-46.5
COc1ccccc1CN(Cc1ccco1)S(=O)(=O)c1ccc(-n2cnnn2)c(OC)c1,2.1,6.6,-6.4,-4.2,18.5,nt,nt
Fc1ccc(Br)cc1C1C=C(c2cccnc2)Nc2ncnn21 (stereo unspecified),nt,6.2,nt,88.2*,-7.5,46.0,-50.7
Cc1nnc(NC(=O)CSc2nc3c(c(=O)n2C)SC(C)C3)s1 (stereo unspecified),-5.4,-8.2,4.3,-6.4,13.2,nt,nt
CC1Cc2nc(SCC(=O)Nc3nccs3)n(C)c(=O)c2S1 (stereo unspecified),0.2,-9.0,-1.3,73.0*,6.8,63.9*,-49.7
COC(=O)c1cc(OC)c(OC)cc1NC(=O)c1ccoc1C,-11.2,-7.0,5.5,10.6,-3.3,nt,nt
